In the library only some 4.6% were active in any assay of this set; here they are far more common.
tim23-1 inh: growth inhibitors of tim23-1 mutant yeast | S. cerevisiae tim23-1 growth, BacTiter-Glo luminescence, 24 h | inhibition, % at 20 µM | 330,000 tested, 1.3% active | AID 463212;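 active = growth inhibition of the mutant yeast at or above 50%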;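 also: temperature-sensitive mutant grown at 25 °C; plate controls were DMSO-treated mutant yeast for no effect and medium wells lacking yeast for full effect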
TIM10 inh: growth inhibitors of TIM10 yeast strain. inhibition, % at 10 µM. 330,000 tested, 1.4% active. S. cerevisiae TIM10 strain growth, BacTiter-Glo luminescence, 24 h. AID 463195;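 active = inhibition of 40% or more at the single tested concentration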;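 also: wild-type TIM10 isogenic control strain grown at permissive 25 °C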
PfHsp90 yeast 2: inhibits growth of yeast expressing Plasmodium falciparum Hsp90; S. cerevisiae expressing PfHsp90, BacTiter-Glo ATP, 48 h; yeast lacking PDR1 and PDR3 efflux regulators; inhibition, % at 9.4 µM; 310,000 tested, 0.32% active;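 active = every replicate shows inhibition above about 80%, whatever the replicate mean, limit read from the data; inconclusive = mean inhibition reaches the set limit but some replicate falls short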;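 also: 0% = DMSO neutral controls and 100% = 20 µM radicicol positive controls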
NLRP3 yeast inh: NALP3 inhibition in yeast; inhibition, % at 10 µM; 330,000 tested, 0.39% active; Yeast reconstituted NLRP3/ASC/caspase-1, beta-gal luminescence, 24 h;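 active = inhibition of 50% or more; inactive = inhibition below 50%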;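 also: plate controls were induced DMSO wells for no effect and uninduced yeast grown without galactose for full effect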
SKKanGAS inh: SKKanGAS growth inhibition; S. pyogenes SKKanGAS, kanamycin growth, BacTiter-Glo, 6 h; inhibition, % at 7.5 µM; 300,000 tested, 1.3% active; AID 1662;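 active = mean replicate score, as percent of positive control median, at least 50; inconclusive = mean below 50 but one replicate at or above 50; inactive = mean and every replicate below 50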;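 also: strain carries kanamycin resistance gene driven by streptokinase promoter and grows in 40 µg/ml kanamycin; loss of luminescence reflects streptokinase promoter inhibition or plain growth inhibition; 0% = median of DMSO wells and 100% = positive control at its reference dose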
tim10-1 inh: inhibits growth of tim10-1 mutant yeast; S. cerevisiae tim10-1 ts strain growth, BacTiter-Glo, 24 h; inhibition, % at 20 µM; 330,000 tested, 2.2% active; AID 463190;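 active = inhibition of at least 40%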;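 also: mutant grown at 25 °C; 0% = DMSO wells with yeast and 100% = wells holding no yeast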
TIM10 conf: TIM10 yeast growth inhibition, confirmed. 4,600 tested, 63% active. inhibition, % at 10 µM. S. cerevisiae tim10 strain growth, BacTiter-Glo luminescence, 24 h. shares compounds with TIM10 inh;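 active = inhibition of yeast growth at or above a set limit in either of two replicates at 10 µM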;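 also: this counterscreen used the strain with wild-type TIM10; 0% = yeast with DMSO and 100% = medium wells lacking yeast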
tim23-1 conf: confirmation of tim23-1 mutant yeast growth inhibitors; shares compounds with tim23-1 inh; S. cerevisiae tim23-1 growth, BacTiter-Glo luminescence, 24 h; inhibition, % at 20 µM; 4,400 tested, 83% active;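 active = inhibition above about 39% in either of two replicate wells at 20 µM, limit read from the data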;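 also: temperature-sensitive tim23-1 mutant grown at 25 °C; 0% = DMSO wells with yeast and 100% = medium wells without yeast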
An asterisk follows results filed as active; ? = inconclusive; · = not tested or not shown.

SMILES | tim23-1 inh | TIM10 inh | PfHsp90 yeast 2 | NLRP3 yeast inh | SKKanGAS inh | tim10-1 inh | TIM10 conf | others
COC(=O)c1ccc(C(=O)OC)c(NC(=O)CSc2cccc[n+]2[O-])c1 | 69* | 41* | -5 | 8 | -4 | 28 | 14 | tim23-1 conf=75*
CCOc1ccccc1N1CCN(C(=S)NC(=O)C23CC4CC(CC(C4)C2)C3)CC1 | 51* | 35 | -1 | 12 | 3 | 34 | · | tim23-1 conf=31
COc1ccc(-n2c(NN)nc3sc4c(c3c2=O)CCCC4)cc1 | 70* | 49* | · | 27 | 4 | 34 | 3 | tim23-1 conf=62*
O=Nc1ccc(NOC(=O)c2ccccc2Br)cc1 | 57* | 61* | 3 | 27 | 3 | 20 | 60* | tim23-1 conf=73*
COc1cccc(OC)c1C(=O)NC(=S)NCc1ccccc1 | -9 | -23 | 35 | 11 | -13 | -11 | ·
Cc1cccc(/C(N)=N/OC(=O)c2ccc(F)cc2)c1 | 70* | 73* | 20 | 14 | -5 | 38 | 80* | tim23-1 conf=45*
O=[N+]([O-])c1ccc(CS(=O)c2ccccc2)cc1 (stereo unspecified) | · | · | 8 | · | · | · | ·
O=c1cc(OCc2ccccc2)cc[nH]1 | -3 | 5 | -2 | 10 | · | -1 | ·
O=C(COc1ccccc1/C=C1\SC(=O)NC1=O)Nc1ccccc1 | 25 | 13 | -18 | 18 | ? | 18 | ·
C/C(=N\Nc1cc(N2CCOCC2)nc(C)n1)c1ccc(F)cc1 | 19 | 0 | -4 | 31 | -3 | 18 | ·
N/C(=N\OC(=O)c1ccc(Cl)c(Cl)c1)c1cccc(CSc2ccccn2)c1 | 79* | 72* | -4 | 15 | -12 | 39 | 84* | tim23-1 conf=49*
CCOC(=O)C1=C(CSc2nc3ccccc3s2)NC(=O)NC1c1cc(C)ccc1C (stereo unspecified) | 24 | 6 | -15 | 16 | 1 | 12 | ·
C=C1SC(Nc2c(C)cc(C)cc2C)=NC12CCCCC2 | 65* | 45* | 7 | 27 | 28 | 33 | 39* | tim23-1 conf=63*
O=C(O)c1cccc(N2C(=O)c3cc4cccc(Br)c4cc3C2=O)c1 | 50 | -21 | -86 | 14 | -13 | 5 | · | tim23-1 conf=24
Cc1ccc(/C=C2/SC(=S)N(C3CCCCC3)C2=O)o1 | 36 | 31 | -53 | -1 | -5 | 28 | ·
CC(NC(=O)COc1ccc(S(=O)(=O)N2CCOCC2)cc1)c1ccccc1 (stereo unspecified) | -2 | 1 | -11 | 2 | · | 0 | ·
CCc1cccc2c(C(=O)CCl)c[nH]c12 | 54* | 42* | -76 | -20 | · | 29 | 27 | tim23-1 conf=54*
CC(=O)Nc1ccc(S(=O)(=O)NCCC(=O)Nc2ccc(C)c(F)c2)cc1 | 1 | 10 | 0 | -5 | -21 | -10 | ·
COc1ccc(CC(=O)NCC2CCCN(Cc3ccc(OC(F)(F)F)cc3)C2)cc1 (stereo unspecified) | 8 | 98* | 6 | 33 | -3 | -3 | 11
Cn1cnc2c(=O)[nH]cc([N+](=O)[O-])c21 | -1 | 7 | -6 | 7 | 1 | 16 | ·
COc1ccc(CC(=O)Nc2c3c(nn2-c2ccccc2C)CS(=O)C3)cc1 (stereo unspecified) | 97* | -12 | 25 | 0 | 1 | 14 | · | tim23-1 conf=4
Cc1ccc(-c2csc(NC(=O)c3ccccc3Cl)c2C(=O)O)cc1 | 64* | 16 | 13 | 22 | 11 | 19 | · | tim23-1 conf=-24
O=C(Nc1ccc(Oc2cccc3ccccc23)cc1)c1ccco1 | 58* | 40* | 1 | 46 | 79* | 13 | 25 | tim23-1 conf=77*
COc1cc2c(cc1OC)CC(=O)NC=C2 | -3 | 2 | 9 | -10 | 1 | 7 | ·
CC1CC(C)CN(C(=S)Nc2ccc(SC(F)F)cc2)C1 (stereo unspecified) | 54* | 52* | -6 | 26 | 1 | 34 | -2 | tim23-1 conf=52*
SMILES | tim23-1 inh | TIM10 inh | PfHsp90 yeast 2 | NLRP3 yeast inh | SKKanGAS inh | tim10-1 inh | TIM10 conf | others
O=C(Nc1nccs1)c1ccc2ccccc2c1 | 54* | 46* | -38 | 47 | 22 | -27 | 52* | tim23-1 conf=63*
N/C(Cc1ccc(Cl)cc1Cl)=N\OC(=O)c1ccc(Br)o1 | 80* | 86* | 98* | -1 | 1 | 7 | 86* | tim23-1 conf=48*
Cn1cc(CN2CCC(C(=O)Nc3ccc(Oc4ccccc4F)cc3)CC2)cn1 | 2 | -17 | 6 | 10 | -2 | 22 | ·
Cc1cc(C)cc(NC(=O)C2C3C=CC4(O3)C2C(=O)N(CCCN(C)C)C4C(=O)NC2CCCC(C)C2C)c1 (stereo unspecified) | 27 | -1 | 3 | 0 | 1 | 8 | ·
O=C(CN1CCC(C(=O)c2ccc3c(c2)OCCO3)CC1)NCc1ccc(F)cc1 | -1 | 6 | 15 | 9 | -4 | 5 | ·
C/C(=N/NC(=O)CN1CCN(S(=O)(=O)c2ccc(Br)cc2)CC1)c1ccco1 | 12 | 4 | 5 | 3 | 2 | 11 | ·
O=C(Cn1ccc2ccccc2c1=O)N1CCN(c2cccc(Cl)c2)CC1 | -14 | 54* | -20 | 20 | -2 | -40 | -38
O=C(NC(=S)NNC(=O)c1ccccc1O)c1ccccc1 | 62* | 49* | 19 | 46 | 93* | 11 | 42* | tim23-1 conf=-28
CC(C)(C)c1ccc(S(=O)(=O)N2CCC(c3nc4ccc(Cl)cc4[nH]3)CC2)cc1 | 64* | 50* | -24 | 13 | ? | 26 | 56* | tim23-1 conf=22
Cn1c(SCc2ccc(Br)cc2)nnc1-c1cccs1 | 57* | 57* | -17 | 43 | 5 | 37 | 30* | tim23-1 conf=61*
O=C(Nc1nccs1)c1ccc2c(=O)n3c(nc2c1)CCCCC3 | 52* | 49* | 10 | 36 | 4 | 6 | 44* | tim23-1 conf=66*
N#Cc1cccc2c1-c1ccccc1/C2=N/NC(N)=O | 18 | -7 | -8 | 7 | -2 | -3 | ·
Cc1csc(Nc2ccccc2C(F)(F)F)n1 | 44 | 29 | -11 | 26 | 9 | 31 | ·
N/C(=N\OC(=O)c1cc(Br)ccc1Cl)c1ccccn1 | 62* | 45* | -10 | -1 | 3 | 27 | 65* | tim23-1 conf=45*
CCC(C)c1ccccc1NC(=S)NC(=O)c1ccco1 (stereo unspecified) | 54* | 41* | 43 | -10 | 36 | 35 | 25 | tim23-1 conf=36
O=C(CSc1ccc2nnc(-c3cccc(F)c3)n2n1)N1CCCc2ccccc21 | 10 | 9 | 16 | -10 | -2 | 31 | ·
CC(=O)Nc1nc2cc3c(cc2s1)OCCO3 | 17 | -1 | -10 | 6 | 4 | 28 | ·
O=C(Cc1ccccc1)NC(NC(=S)Nc1cc(Cl)ccc1Cl)C(Cl)(Cl)Cl (stereo unspecified) | -28 | -12 | 40 | 13 | 32 | 5 | ·
COc1ccc(NC(=O)Cn2nc(C(F)(F)F)c3c2CCCC3)c(OC)c1 | 8 | 11 | · | 15 | -10 | 11 | ·
COc1ccc2cc(CN(Cc3ccco3)Cc3nnnn3C3CCCCC3)c(=O)[nH]c2c1 | 59* | 41* | -31 | 13 | 6 | 34 | 18 | tim23-1 conf=60*
COc1ccc(CC(=O)OCC(=O)Nc2cccc(Cl)c2)cc1 | 24 | 6 | 7 | 11 | 12 | 16 | ·

Screening data from PubChem BioAssay.
